# Screening data as filed in PubChem BioAssay.
# B2AR arrestin – qHTS assay of beta-arrestin-biased ligands of beta2-adrenergic receptor; hit rate 0.02% among 330,000; Potency, µM (titrated, usually from 46.1 µM), most hits filed as activators; beta-arrestin recruitment to beta2AR, cell-based reporter; AID 492947, 2010; further: nearly all actives have a fitted effect of over 65% in size
# TSHR antag – Antagonists of the Thyroid Stimulating Hormone Receptor: HTS campaign; Thyrotropin receptor (Homo sapiens), P16473; TSHR-expressing cells, TSH-stimulated cAMP HTRF, 2 h; stronger effect = lower value; hit rate 0.2% among 330,000; activity change, negative = inhibition, % at 11.5 µM;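 active means activity change below a set negative limit, meaning inhibition stronger than a set level, cut at about -70% in these data; inconclusive means activity change between two set negative limits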
#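 Cell-based HTRF cAMP assay; TSHR cells + compound, TSH EC80 (4nM final), 2 h, 37 deg C. Lysis with anti-cAMP cryptate and cAMP-d2, 30 min RT, read 665/620 nm.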
# RORgamma inh – qHTS for inhibitors of ROR gamma transcriptional activity; Nuclear receptor ROR-gamma (Mus musculus), P51450; Drosophila S2 Gal4-RORgamma UAS-luciferase reporter, 20 h; Potency, µM (doses to about 53.6 µM), usual class: inhibitors; hit rate 5.4% among 310,000; further: nearly all actives have a fitted effect of over 60% in size
# Target sequence (P51450 whole entry, looked up, the tested form may be a part): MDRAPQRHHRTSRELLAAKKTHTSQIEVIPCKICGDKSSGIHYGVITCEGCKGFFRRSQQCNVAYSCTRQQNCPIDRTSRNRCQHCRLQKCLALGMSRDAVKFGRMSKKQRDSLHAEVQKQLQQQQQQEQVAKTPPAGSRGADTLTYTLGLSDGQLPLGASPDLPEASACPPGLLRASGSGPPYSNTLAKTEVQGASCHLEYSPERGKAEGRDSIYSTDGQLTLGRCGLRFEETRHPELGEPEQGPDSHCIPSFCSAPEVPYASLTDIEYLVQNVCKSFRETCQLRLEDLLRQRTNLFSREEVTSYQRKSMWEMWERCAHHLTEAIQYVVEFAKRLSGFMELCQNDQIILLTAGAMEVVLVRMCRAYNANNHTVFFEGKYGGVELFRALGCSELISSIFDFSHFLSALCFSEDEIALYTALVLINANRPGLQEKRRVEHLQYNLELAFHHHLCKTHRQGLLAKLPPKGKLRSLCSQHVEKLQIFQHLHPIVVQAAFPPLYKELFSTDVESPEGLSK
#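 Drosophila S2 cells stably expressing Gal4-DBD/mouse RORγ fusion under metallothionein promoter plus UAS-luciferase; compound 1 h, then 700 uM CuSO4 induction for 20 h at ambient temperature; inhibition read as reduced luminescence.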
# Gal4-VP16 FLuc – VP16 counterscreen qHTS for inhibitors of ROR gamma transcriptional activity | hit rate 3.5% among 310,000 | Drosophila S2 Gal4-VP16 UAS-luciferase, luminescence, 20 h | AID 2546, 2010 | Potency, µM (highest dose often 53.6 µM), usual class: inhibitors;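 further: Gal4-VP16 expression switched on by copper sulfate through the metallothionein promoter; nearly all actives have a fitted effect of over 50% in size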
# ELG1 DNA repair – qHTS screen for small molecules that inhibit ELG1-dependent DNA repair in human embryonic kidney (HEK293T) cells expressing luciferase-tagged ELG1; Potency, µM (titrated, usually from 46.1 µM), most hits filed as inhibitors; HEK293T ELG1-luciferase reporter, luminescence, 16 h; DNA damage induced by 5-fluorouridine; hit rate 2.3% among 330,000; further: nearly all actives have a fitted effect of over 55% in size
#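 HEK293T cells expressing luciferase-tagged ELG1 (2,000/well) received 5-Fluorouridine plus compound or DMSO for 16 hr at 37 °C. Luciferase was read by ONE-Glo luminescence after 30 min at room temperature.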
# A number is an active result; – = inactive; ? = inconclusive; · = not tested or not shown; [ ] = dose if it differs, or a comment. Rows were chosen to be rich in hits. Some 7.5% of all compounds tested hit in one or more screens of this group. Unless noted, the call rests on the fitted dose curve; in most records, active means well fitted curve in the direction sought with a large enough effect; inconclusive means small, poorly fitted or top-dose-only effect, or another doubt; inactive means no such curve, though single readings can be large; an effect the other way counts as inactive or inconclusive.
SMILES,B2AR arrestin,TSHR antag,RORgamma inh,Gal4-VP16 FLuc,ELG1 DNA repair
C=CCN1C(=O)/C(=C/C(=O)OC)S/C1=N\NC(=O)c1ccccc1,–,–,7.9µM,18µM,?
O=C(CCSc1ccccc1)Nc1nnc(-c2cccs2)o1,–,–,4.47µM,10µM,–
O=C(O)c1ccc2c(c1)C(=O)N([C@H](Cc1ccc3ccccc3c1)C(=O)O)C2=O,–,–,–,–,·
COc1ccc(CN(CCC(c2ccccc2)c2ccc(OC(C)C)cc2)C(=O)CCl)cc1OC (stereo unspecified),–,–,12.6µM,?,?
S=C(Nc1ccc(Cl)cc1Cl)NC1CCCCC1,–,–,?,0.89µM,?
O=C(Nc1ccc(N2CCN(C(=O)c3cccs3)CC2)c(Cl)c1)c1cccnc1,–,–,–,–,6.5µM
CNc1ncnc2ccc(-c3cccc(OC)c3)cc12,·,·,–,–,·
Cn1nc(C(=O)NCc2cccc(F)c2)cc1C(=O)NCc1cccc(F)c1,–,–,·,·,12µM
COc1ccc(-c2noc(-c3ccccc3F)n2)cc1,–,–,?,?,?
CCOC(=O)[C@H]1[C@H]2COc3ccc(Br)cc3[C@@H]2N2C(=O)N(c3ccccc3)C(=O)[C@@]12C,–,–,·,·,–
CCCNC(=S)Nc1ccc(F)cc1F,–,–,?,–,16.4µM
COCCn1c(C)cc(C2=NNC(=NC3CC3)SC2)c1C,–,–,1.1µM,1.1µM,5.2µM
CCN(CC)c1ccc(C(=S)N2CCN(c3ccccc3)CC2)cc1,–,–,13µM,?,–
CCOC(=O)/C=C/S(=O)(=O)c1ccc(NC(C)=O)cc1,–,–,3.5µM,3.5µM,?
OC[C@H]1O[C@@](CO)(O[C@H]2O[C@H](CO)[C@@H](O)[C@H](O)[C@H]2O)[C@@H](O)[C@@H]1O,·,·,–,–,·
O=c1c2ccc([N+](=O)[O-])cc2ncn1CCOc1cccc(Br)c1,–,–,–,–,18.3µM
CNCCc1cnc(CCC(c2ccccc2)c2ccccc2)[nH]1,·,–,·,·,·
CCc1nc2sc3c(c2c(=S)[nH]1)CC(C)(C)OC3,–,–,2µM,6.31µM,–
O=C(c1cc2ccccc2o1)N1CCN(c2ncccn2)CC1,–,–,·,·,–
O=C(NC(=S)Nc1ccccc1C(F)(F)F)c1ccccc1F,–,–,6.31µM,?,–
COc1ccc(-c2nc(-c3ccccc3)c(Nc3c(C)cccc3C)o2)cc1,·,·,–,–,·
Cc1ccc(C(=O)N[C@H](C(=O)N2CCN(c3ccccc3F)CC2)C(C)C)cc1,–,–,–,–,–
Cc1cc(OCC(=O)OCC(=O)NC2CCCCC2C)ccc1Cl (stereo unspecified),–,–,·,·,?
O=C(c1ccc(S(=O)(=O)Nc2ccc(F)cc2)cc1)N1CCN(C(=O)c2ccco2)CC1,–,–,–,20µM,?
COCC(=O)N1CCN(c2ccc([N+](=O)[O-])cc2)CC1,–,–,–,–,–
SMILES,B2AR arrestin,TSHR antag,RORgamma inh,Gal4-VP16 FLuc,ELG1 DNA repair
CC(C)=NOCc1ccc(-c2cn([C@@H]3COC[C@@H]3O)nn2)cc1,·,·,–[10 µM],–[10 µM],·
Cc1cccc(N2CCN(C(=O)CNC(=O)c3cccc([N+](=O)[O-])c3)CC2)c1C,–,–,?,–,18µM
CCOC(=O)c1nc(Nc2ccccc2C)c2ccccc2n1,–,–,–,–,–
COc1ccc(/C=C/C(=O)NC(=S)N2CCOCC2)cc1,–,–,3.98µM,?,?
O=C(COC(=O)c1cn(-c2ccccc2)nc1-c1ccccc1)Nc1ncc(Cl)cc1Cl,–,–,–,–,–
COc1ccc(C(=O)c2ccc(CC(=O)O)s2)cc1,–,–,?,?,–
NC(=O)c1ccccc1NCC(=O)c1ccc(F)cc1,–,–,–,–,–
Cc1ccccc1-c1ccc2ncnc(N3CCNCC3)c2c1,·,·,–,–,·
CCOc1cc(N2CCOCC2)c(OCC)cc1NC(=O)Cc1cccc(OC)c1,–,–,–,–,?
